ANO1 activ = TMEM16A chloride channel activators or potentiators, primary screen, cell-based, HTS. Anoctamin-1 (Mus musculus), Q8BHY3. HEK293 TMEM16A/YFP-H148Q/I152L, iodide quench fluorescence; stronger effect = lower value. B-score at 10 µM. 340,000 tested, 0.3% active. AID 623877, 2012;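 active = fluorescence-ratio B-score plate-corrected deviation score at least 3 library SD below zero, with starting fluorescence score within 5 deviations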;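 note: channel opened by trigger with iodide after compound preincubation; score built on the fluorescence ratio of max minus min over baseline; more negative score means more quench and so TMEM16A activation or potentiation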
TMEM16A inh = TMEM16A chloride channel inhibitors, primary screen, cell-based, HTS | HEK293 TMEM16A/YFP iodide influx fluorescence, ionomycin | normalized B-score (activity score, 25-100; higher = stronger inhibition) at 10 µM | 310,000 tested, 1.2% active | AID 588511, 2011;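 active = ratio plate-corrected score three or more library SD toward inhibition, starting fluorescence score within five deviations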;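 note: score derived from kinetic fluorescence span divided by baseline fluorescence per well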
Kir21 inh = inhibitors of mouse Kir2.1 inward-rectifier potassium channel; Inward rectifier potassium channel 2 (Mus musculus), P35561; HEK293-Kir2.1, FluxOR thallium flux fluorescence; stronger effect = lower value; B-score at 10 µM; 310,000 tested, 0.85% active; AID 1672, 2009;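 active = fluorescence ratio B-score at or below minus 3 SD of library scores, with starting-brightness B-score within 2 SD, cut at about -4.2 in these data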;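 note: channel flux triggered by added potassium and thallium sulfate stimulus; B-score of peak minus minimum fluorescence over baseline after thallium stimulus; more negative B-score means stronger Kir2.1 block with less thallium influx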
KCNK3 inh = human KCNK3 channel inhibitors, primary screen, CHO cells, FluxOR thallium flux, B-score | Potassium channel subfamily K member 3 (Homo sapiens), O14649 | FluxOR fluorescence; stronger effect = lower value | B-score at 10 µM | 340,000 tested, 0.84% active | AID 602410, 2012;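 active = B-score under library mean minus 4 SD, starting fluorescence ratio at most library mean plus 5 SD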;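 note: more negative B-score means stronger inhibition of thallium flux through KCNK3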
KCNK9 inh-1 = KCNK9 potassium channel inhibitors, primary screen, HEK293 cells, thallium flux. 310,000 tested, 1.2% active. AID 488922, 2010. B-score at 10 µM. Potassium channel subfamily K member 9 (Homo sapiens), Q9NPC2. FluxOR thallium flux fluorescence; stronger effect = lower value;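 active = ratio B-score over 3 SD below the library mean, with starting fluorescence within 5 SD of its mean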;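 note: negative B-score means less thallium flux so channel inhibition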
Target sequence (Q9NPC2 whole entry, looked up): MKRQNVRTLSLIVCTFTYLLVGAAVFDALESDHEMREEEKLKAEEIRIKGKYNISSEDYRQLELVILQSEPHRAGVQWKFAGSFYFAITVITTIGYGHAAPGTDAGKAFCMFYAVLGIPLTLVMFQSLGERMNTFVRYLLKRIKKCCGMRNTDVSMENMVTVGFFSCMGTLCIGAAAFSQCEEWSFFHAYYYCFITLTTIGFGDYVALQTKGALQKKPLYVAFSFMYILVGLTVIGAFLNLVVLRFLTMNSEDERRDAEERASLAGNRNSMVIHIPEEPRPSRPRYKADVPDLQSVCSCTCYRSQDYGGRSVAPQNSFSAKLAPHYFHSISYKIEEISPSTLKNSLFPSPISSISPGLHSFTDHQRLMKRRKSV
hERG ctr = hERG channel inhibition, counter-screen for Kir2.1 inhibitor project, cell-based, thallium flux | 320 tested, 20% active | shares compounds with Kir21 inh | hERG-expressing cells | inhibition, % at 10 µM;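 note: host cells are CHO cells stably expressing hERG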
KCNK9 inh-2 = KCNK9 channel inhibition, selectivity assay for Kir2.1 inhibitor project, cell-based; shares compounds with Kir21 inh; KCNK9-expressing cells, ion flux inhibition; inhibition, % at 10 µM; 320 tested, 5% active
Kir2-1 patch inh = mouse Kir2.1 channel blockers, Kir2.1 inhibitor project, cell-based, secondary, automated electrophysiology | shares compounds with Kir21 inh | Kir2.1 cells, automated patch-clamp current inhibition | inhibition, % at 25 µM | 320 tested, 71% active | AID 463252, 2010
Starred values were filed as active, the others as inactive. Compounds with a hit are over-represented: about 3.5% of the library has one in this group of screens. Unless noted, the rule behind the calls is not given here.

Results for N=C1SCC(=O)N1c1ncc(Cc2ccc(F)cc2)s1 ?
ANO1 activ: inactive; TMEM16A inh: inactive; Kir21 inh: 1.7; KCNK3 inh: inactive; KCNK9 inh-1: inactive

How did CCOc1ccc(C(CC(=O)O)NC(=O)c2cccs2)cc1OC (configuration not stated) do in these assays?
ANO1 activ: inactive; TMEM16A inh: inactive; Kir21 inh: 0.35; KCNK3 inh: inactive; KCNK9 inh-1: inactive

Results for COC(=O)C12CC3CC(C1)CC(n1cnc(Cl)n1)(C3)C2 ?
ANO1 activ: inactive; TMEM16A inh: inactive; Kir21 inh: 0.53; KCNK3 inh: inactive; KCNK9 inh-1: inactive

What do the screens show for `Cc1ccccc1NC(=O)CCC(=O)N/N=C/c1ccncc1`?
ANO1 activ: inactive; TMEM16A inh: inactive; Kir21 inh: -1.1; KCNK3 inh: inactive; KCNK9 inh-1: inactive

What do the screens show for `CC(C)Cc1ccc(C(C)C(N)=NCCc2ccccc2)cc1` (configuration not stated)?
ANO1 activ: inactive; TMEM16A inh: inactive; Kir21 inh: -7.5*; KCNK3 inh: inactive; KCNK9 inh-1: inactive

Results for COc1ccc(NC(=O)CN(C)CC(=O)Nc2sc3c(c2C#N)CCC3)cc1 ?
ANO1 activ: inactive; KCNK3 inh: inactive

Results for COc1cc(OC)c(OC)cc1CCC(C)NCCC(c1ccccc1)c1ccccc1 (configuration not stated) ?
ANO1 activ: inactive; TMEM16A inh: inactive; Kir21 inh: -11*; KCNK3 inh: inactive; KCNK9 inh-1: inactive; hERG ctr: 68%*; KCNK9 inh-2: inactive; Kir2-1 patch inh: 5.1%*

Results for COCCNC(=O)c1cc(-c2ccccc2)nn1CC1CC(c2cccc([N+](=O)[O-])c2)=NO1 (configuration not stated) ?
ANO1 activ: inactive; TMEM16A inh: inactive; Kir21 inh: 0.96; KCNK3 inh: inactive; KCNK9 inh-1: inactive

What do the screens show for `CCCOc1ccc(S(=O)(=O)NCCN2CCOCC2)c2ccccc12`?
ANO1 activ: inactive; TMEM16A inh: inactive; Kir21 inh: -4.4*; KCNK3 inh: inactive; KCNK9 inh-1: inactive

How did COCCNC(=O)CSc1ccccc1C(=O)NC1CCCc2ccccc21 (configuration not stated) do in these assays?
ANO1 activ: inactive; TMEM16A inh: inactive; Kir21 inh: 0.26; KCNK3 inh: inactive; KCNK9 inh-1: inactive

Results for COc1ccc2ccccc2c1CNCc1ccc(C)cc1 ?
ANO1 activ: inactive; TMEM16A inh: inactive; Kir21 inh: -9.1*; KCNK3 inh: inactive; KCNK9 inh-1: inactive; hERG ctr: inactive; KCNK9 inh-2: inactive; Kir2-1 patch inh: 41%*

Results for COc1ccc([C@H]2CC(=O)C=C(c3ccc(-c4ccccc4)c(F)c3)C2)cc1OC ?
ANO1 activ: -6.2*; KCNK3 inh: inactive

How did CCN(CC)c1ncnc2scc(C3COc4ccccc4O3)c12 (configuration not stated) do in these assays?
ANO1 activ: inactive; TMEM16A inh: inactive; Kir21 inh: -1.8; KCNK3 inh: inactive; KCNK9 inh-1: -7.6*

Results for O=C(NCCc1ccc(Cl)cc1)C1(c2ccccc2)CC1 ?
ANO1 activ: inactive; TMEM16A inh: inactive; Kir21 inh: -9.5*; KCNK3 inh: inactive; KCNK9 inh-1: inactive; hERG ctr: inactive; KCNK9 inh-2: inactive; Kir2-1 patch inh: 44%*

What do the screens show for `CN(C)CCN(C)Cc1ccccc1Sc1cccc2ccccc12`?
ANO1 activ: inactive; TMEM16A inh: inactive; Kir21 inh: -7.1*; KCNK3 inh: inactive; KCNK9 inh-1: inactive

What do the screens show for `Cc1ccc(NC(=O)Nc2cc(C(F)(F)F)c[nH]c2=O)cc1`?
ANO1 activ: inactive; TMEM16A inh: inactive; Kir21 inh: 0.16; KCNK3 inh: inactive; KCNK9 inh-1: inactive

What do the screens show for `COc1ccccc1OCCCn1c(=O)oc2ccc(C)cc21`?
ANO1 activ: inactive; TMEM16A inh: inactive; Kir21 inh: -3.7; KCNK3 inh: inactive; KCNK9 inh-1: inactive

How did Cc1ccc2nc(Cl)c(CNCc3ccccc3)cc2c1 do in these assays?
ANO1 activ: inactive; TMEM16A inh: inactive; Kir21 inh: -12*; KCNK3 inh: inactive; KCNK9 inh-1: inactive; hERG ctr: inactive; KCNK9 inh-2: inactive; Kir2-1 patch inh: inactive

Results for CCOc1ccc2[nH]c(C)cc(=O)c2c1 ?
ANO1 activ: inactive; TMEM16A inh: inactive; Kir21 inh: 0.37; KCNK3 inh: inactive; KCNK9 inh-1: inactive

What do the screens show for `COc1ccc(C(=O)N/N=C(/C)c2cccc(NC(=O)c3ccccc3F)c2)cc1`?
ANO1 activ: inactive; TMEM16A inh: inactive; Kir21 inh: -0.76; KCNK3 inh: inactive; KCNK9 inh-1: inactive

Results for CNC(=O)c1sccc1SCc1c(Cl)cccc1Cl ?
ANO1 activ: inactive; TMEM16A inh: inactive; Kir21 inh: -9.4*; KCNK3 inh: inactive; KCNK9 inh-1: inactive; hERG ctr: inactive; KCNK9 inh-2: inactive; Kir2-1 patch inh: 43%*

How did Cc1ccc2c(c1)[C@H]1OCC[C@H]1[C@@H](c1ccncc1)N2 do in these assays?
ANO1 activ: inactive; TMEM16A inh: inactive; Kir21 inh: 0.78; KCNK3 inh: inactive; KCNK9 inh-1: inactive

Results for CC(=O)N(CC(C)(C)CC=C(C)C)c1ccccc1 ?
TMEM16A inh: inactive; Kir21 inh: -5.9*; KCNK9 inh-1: inactive; hERG ctr: inactive; KCNK9 inh-2: inactive; Kir2-1 patch inh: 9.4%*

Source: PubChem BioAssay
